Laboratory results published in article PMC7862700, “An all-to-all approach to the identification of sequence-specific readers for epigenetic DNA modifications on cytosine”.

Tests used:
Test in all cases: DAPPL (digital affinity profiling via proximity ligation, sequencing); 10 mM Tris-HCl pH 7.5, 50 mM NaCl, 1 mM DTT, 4% glycerol, room temperature, 30 min; GST-TFs on glutathione beads, 16-mer random dsDNA library, 0.1% formaldehyde crosslink after washing; high values mean tight binding
FLI1 = molecular target: T1, FLI1 (Homo sapiens, UniProt Q01543 1-452); details: protein: recombinant; tags: N-terminal GST; dsDNA, one strand shown
T1 sequence: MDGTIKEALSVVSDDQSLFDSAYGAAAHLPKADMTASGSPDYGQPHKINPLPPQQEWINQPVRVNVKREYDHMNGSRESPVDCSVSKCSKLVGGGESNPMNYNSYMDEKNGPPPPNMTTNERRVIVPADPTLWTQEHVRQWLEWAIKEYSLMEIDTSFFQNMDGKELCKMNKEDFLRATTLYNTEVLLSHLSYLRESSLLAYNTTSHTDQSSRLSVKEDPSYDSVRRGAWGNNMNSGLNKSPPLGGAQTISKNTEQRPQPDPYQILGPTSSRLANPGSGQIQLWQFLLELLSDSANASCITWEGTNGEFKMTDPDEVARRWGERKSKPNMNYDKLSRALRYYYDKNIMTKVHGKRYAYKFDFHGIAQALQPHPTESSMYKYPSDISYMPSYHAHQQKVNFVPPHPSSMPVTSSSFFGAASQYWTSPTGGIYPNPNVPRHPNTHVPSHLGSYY
Summary of the method: (§1)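 Human transcription factors carrying a GST fusion were produced in yeast, bound to glutathione beads, tagged with DNA barcodes and pooled together with a tag-only sample. Each pool was held with 200 nmole of a random double-stranded 16-mer DNA library in Tris/NaCl/DTT/glycerol buffer for 30 min at room temperature, then washed, crosslinked in 0.1% formaldehyde, proximity-ligated with BsaI/T4 ligase (1 h, 37 °C), PCR-amplified and sequenced on an Illumina NextSeq500. Binding signal is the read frequency of each hexamer for a given factor divided by its frequency in the tag-only sample.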

ELK1 = molecular target: T2, ELK1 (Homo sapiens, UniProt P19419 1-428); details: protein: recombinant; tags: N-terminal GST; dsDNA, one strand shown
T2 sequence: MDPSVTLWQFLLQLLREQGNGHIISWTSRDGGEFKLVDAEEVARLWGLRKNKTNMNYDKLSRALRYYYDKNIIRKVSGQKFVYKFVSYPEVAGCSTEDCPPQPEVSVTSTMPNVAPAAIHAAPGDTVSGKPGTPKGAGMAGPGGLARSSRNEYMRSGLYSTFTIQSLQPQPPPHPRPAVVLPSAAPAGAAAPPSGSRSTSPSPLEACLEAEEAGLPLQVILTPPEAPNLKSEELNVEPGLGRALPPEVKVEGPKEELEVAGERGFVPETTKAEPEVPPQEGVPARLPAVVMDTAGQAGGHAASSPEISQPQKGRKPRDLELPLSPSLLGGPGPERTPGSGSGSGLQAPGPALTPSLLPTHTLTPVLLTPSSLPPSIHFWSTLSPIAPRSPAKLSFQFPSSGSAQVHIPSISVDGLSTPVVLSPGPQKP
Summary of the method: as §1

GABPA = molecular target: T3, GABPA (Homo sapiens, UniProt Q06546 1-454); details: protein: recombinant; tags: N-terminal GST; dsDNA, one strand shown
T3 sequence: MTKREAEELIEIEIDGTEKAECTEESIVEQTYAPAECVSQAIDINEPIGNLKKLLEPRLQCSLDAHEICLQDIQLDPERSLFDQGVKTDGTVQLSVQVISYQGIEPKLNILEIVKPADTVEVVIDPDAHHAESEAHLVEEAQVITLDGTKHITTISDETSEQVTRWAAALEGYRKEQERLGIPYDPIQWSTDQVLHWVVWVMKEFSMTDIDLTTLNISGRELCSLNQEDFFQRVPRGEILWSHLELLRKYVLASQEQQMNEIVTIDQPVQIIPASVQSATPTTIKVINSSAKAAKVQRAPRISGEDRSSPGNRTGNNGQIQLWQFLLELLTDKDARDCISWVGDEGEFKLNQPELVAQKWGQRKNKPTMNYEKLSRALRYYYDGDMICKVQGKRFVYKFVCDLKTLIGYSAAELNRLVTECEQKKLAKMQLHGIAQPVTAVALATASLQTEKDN
Summary of the method: as §1

ERG = molecular target: T4, ERG (Homo sapiens, UniProt P11308 1-479); details: protein: recombinant; tags: N-terminal GST; dsDNA, one strand shown
T4 sequence: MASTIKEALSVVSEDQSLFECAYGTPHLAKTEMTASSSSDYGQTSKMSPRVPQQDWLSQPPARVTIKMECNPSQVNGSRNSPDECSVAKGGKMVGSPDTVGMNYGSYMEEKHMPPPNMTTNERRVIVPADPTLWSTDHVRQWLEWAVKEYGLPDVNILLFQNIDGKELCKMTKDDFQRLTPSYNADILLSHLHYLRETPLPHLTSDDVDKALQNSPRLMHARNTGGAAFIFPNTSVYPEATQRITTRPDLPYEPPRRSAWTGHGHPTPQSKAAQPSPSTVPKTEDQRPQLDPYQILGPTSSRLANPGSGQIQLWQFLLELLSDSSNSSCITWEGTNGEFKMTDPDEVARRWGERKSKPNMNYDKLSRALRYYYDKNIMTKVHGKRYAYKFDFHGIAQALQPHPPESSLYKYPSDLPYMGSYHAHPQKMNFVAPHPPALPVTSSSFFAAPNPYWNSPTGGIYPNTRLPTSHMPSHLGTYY
Summary of the method: as §1

ELF1 = ELF1 (Homo sapiens, UniProt P32519 1-619); details: protein: recombinant; tags: N-terminal GST; dsDNA, one strand shown
Summary of the method: as §1

EHF = molecular target: T5, EHF (Homo sapiens, UniProt Q9NZC4 1-300); details: protein: recombinant; tags: N-terminal GST; dsDNA, one strand shown
T5 sequence: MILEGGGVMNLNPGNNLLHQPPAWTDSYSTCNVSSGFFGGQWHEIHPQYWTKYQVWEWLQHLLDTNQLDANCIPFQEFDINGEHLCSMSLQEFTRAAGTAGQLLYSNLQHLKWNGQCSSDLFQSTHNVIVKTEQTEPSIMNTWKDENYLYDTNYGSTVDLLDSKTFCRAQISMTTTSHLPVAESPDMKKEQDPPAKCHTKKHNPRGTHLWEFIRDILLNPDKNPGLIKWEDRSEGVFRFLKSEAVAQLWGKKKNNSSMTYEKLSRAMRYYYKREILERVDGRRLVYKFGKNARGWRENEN
Summary of the method: as §1

SPI1 = SPI1 (Homo sapiens, UniProt P17947 1-270); details: protein: recombinant; tags: N-terminal GST; dsDNA, one strand shown
Summary of the method: as §1

SPIB = SPIB (Homo sapiens, UniProt Q01892 1-262); details: protein: recombinant; tags: N-terminal GST; dsDNA, one strand shown
Summary of the method: as §1

ELK3 = molecular target: T6, ELK3 (Homo sapiens, UniProt P41970 1-407); details: protein: recombinant; tags: N-terminal GST; dsDNA, one strand shown
T6 sequence: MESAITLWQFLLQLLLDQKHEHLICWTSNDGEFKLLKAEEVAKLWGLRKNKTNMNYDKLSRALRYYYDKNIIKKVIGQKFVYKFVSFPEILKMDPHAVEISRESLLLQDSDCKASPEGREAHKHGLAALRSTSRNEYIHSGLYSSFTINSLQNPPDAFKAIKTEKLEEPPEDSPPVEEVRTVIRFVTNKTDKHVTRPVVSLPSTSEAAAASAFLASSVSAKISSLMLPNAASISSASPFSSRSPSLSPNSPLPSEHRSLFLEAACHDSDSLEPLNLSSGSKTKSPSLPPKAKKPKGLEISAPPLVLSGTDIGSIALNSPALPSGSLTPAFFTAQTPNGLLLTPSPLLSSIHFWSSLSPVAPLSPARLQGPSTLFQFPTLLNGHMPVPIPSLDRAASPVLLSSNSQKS
Summary of the method: as §1

FEV = molecular target: T7, FEV (Homo sapiens, UniProt Q99581 1-238); details: protein: recombinant; tags: N-terminal GST; dsDNA, one strand shown
T7 sequence: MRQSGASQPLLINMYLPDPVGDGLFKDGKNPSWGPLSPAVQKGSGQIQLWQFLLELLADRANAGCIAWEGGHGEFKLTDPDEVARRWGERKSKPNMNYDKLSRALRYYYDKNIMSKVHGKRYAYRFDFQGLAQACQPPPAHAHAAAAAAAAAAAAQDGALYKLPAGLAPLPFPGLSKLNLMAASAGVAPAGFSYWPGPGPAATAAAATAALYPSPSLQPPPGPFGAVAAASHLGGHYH
Summary of the method: as §1

ETV5 = ETV5 (Homo sapiens, UniProt P41161 1-510); details: protein: recombinant; tags: N-terminal GST; dsDNA, one strand shown
Summary of the method: as §1

HSF1 = HSF1 (Homo sapiens, UniProt Q00613 1-529); details: protein: recombinant; tags: N-terminal GST; chain copies: 3; dsDNA, one strand shown
Summary of the method: as §1

SPIC = molecular target: T8, SPIC (Homo sapiens, UniProt Q8N5J4 1-248); details: protein: recombinant; tags: N-terminal GST; dsDNA, one strand shown
T8 sequence: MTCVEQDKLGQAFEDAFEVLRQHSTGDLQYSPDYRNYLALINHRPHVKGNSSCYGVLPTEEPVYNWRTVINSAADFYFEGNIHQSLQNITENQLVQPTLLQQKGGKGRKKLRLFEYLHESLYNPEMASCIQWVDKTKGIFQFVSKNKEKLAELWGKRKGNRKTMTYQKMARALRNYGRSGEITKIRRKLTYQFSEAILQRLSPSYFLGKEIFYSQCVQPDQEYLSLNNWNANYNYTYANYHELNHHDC
Summary of the method: as §1

ELF4 = ELF4 (Homo sapiens, UniProt Q99607 1-663); details: protein: recombinant; tags: N-terminal GST; dsDNA, one strand shown
Summary of the method: as §1

ELK4 = molecular target: T9, ELK4 (Homo sapiens, UniProt P28324-2 1-405); details: protein: recombinant; tags: N-terminal GST; dsDNA, one strand shown
T9 sequence: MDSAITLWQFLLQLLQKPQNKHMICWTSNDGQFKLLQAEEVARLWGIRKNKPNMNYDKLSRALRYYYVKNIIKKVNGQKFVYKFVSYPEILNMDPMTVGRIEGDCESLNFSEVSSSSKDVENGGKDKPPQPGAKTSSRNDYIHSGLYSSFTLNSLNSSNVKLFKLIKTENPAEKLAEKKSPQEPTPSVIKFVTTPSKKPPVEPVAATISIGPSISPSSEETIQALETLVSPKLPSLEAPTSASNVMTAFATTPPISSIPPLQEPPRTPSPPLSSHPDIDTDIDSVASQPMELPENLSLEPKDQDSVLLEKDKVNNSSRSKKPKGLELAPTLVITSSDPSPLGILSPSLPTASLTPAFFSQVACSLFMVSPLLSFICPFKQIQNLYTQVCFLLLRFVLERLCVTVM
Summary of the method: as §1

ETV2 = molecular target: T10, ETV2 (Homo sapiens, UniProt O00321 1-342); details: protein: recombinant; tags: N-terminal GST; dsDNA, one strand shown
T10 sequence: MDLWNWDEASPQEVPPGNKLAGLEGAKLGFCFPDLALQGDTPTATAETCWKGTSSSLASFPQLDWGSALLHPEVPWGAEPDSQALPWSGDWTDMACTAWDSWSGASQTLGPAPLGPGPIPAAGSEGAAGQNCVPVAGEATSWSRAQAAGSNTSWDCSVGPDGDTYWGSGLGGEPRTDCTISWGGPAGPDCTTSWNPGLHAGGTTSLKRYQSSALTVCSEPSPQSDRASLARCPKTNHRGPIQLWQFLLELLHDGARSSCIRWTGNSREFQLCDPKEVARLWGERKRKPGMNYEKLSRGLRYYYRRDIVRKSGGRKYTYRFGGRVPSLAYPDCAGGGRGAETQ
Summary of the method: as §1

ELF3 = molecular target: T11, ELF3 (Homo sapiens, UniProt P78545 1-371); details: protein: recombinant; tags: N-terminal GST; dsDNA, one strand shown
T11 sequence: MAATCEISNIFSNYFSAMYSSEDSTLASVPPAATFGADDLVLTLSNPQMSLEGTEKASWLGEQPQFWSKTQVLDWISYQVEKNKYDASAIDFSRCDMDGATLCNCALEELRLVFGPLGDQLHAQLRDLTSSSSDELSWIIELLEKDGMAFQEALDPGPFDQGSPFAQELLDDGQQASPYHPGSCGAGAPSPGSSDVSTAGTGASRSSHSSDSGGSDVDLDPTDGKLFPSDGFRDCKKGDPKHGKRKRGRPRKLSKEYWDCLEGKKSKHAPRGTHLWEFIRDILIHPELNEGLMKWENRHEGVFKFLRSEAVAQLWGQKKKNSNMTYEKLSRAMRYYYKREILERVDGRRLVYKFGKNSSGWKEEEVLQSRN
Summary of the method: as §1

CRX = CRX (Homo sapiens, UniProt O43186 1-299); details: protein: recombinant; tags: N-terminal GST; dsDNA, one strand shown
Summary of the method: as §1

ETV1 = ETV1 (Homo sapiens, UniProt P50549 1-477); details: protein: recombinant; tags: N-terminal GST; dsDNA, one strand shown
Summary of the method: as §1

Chain of ELF4 (Q99607 whole entry): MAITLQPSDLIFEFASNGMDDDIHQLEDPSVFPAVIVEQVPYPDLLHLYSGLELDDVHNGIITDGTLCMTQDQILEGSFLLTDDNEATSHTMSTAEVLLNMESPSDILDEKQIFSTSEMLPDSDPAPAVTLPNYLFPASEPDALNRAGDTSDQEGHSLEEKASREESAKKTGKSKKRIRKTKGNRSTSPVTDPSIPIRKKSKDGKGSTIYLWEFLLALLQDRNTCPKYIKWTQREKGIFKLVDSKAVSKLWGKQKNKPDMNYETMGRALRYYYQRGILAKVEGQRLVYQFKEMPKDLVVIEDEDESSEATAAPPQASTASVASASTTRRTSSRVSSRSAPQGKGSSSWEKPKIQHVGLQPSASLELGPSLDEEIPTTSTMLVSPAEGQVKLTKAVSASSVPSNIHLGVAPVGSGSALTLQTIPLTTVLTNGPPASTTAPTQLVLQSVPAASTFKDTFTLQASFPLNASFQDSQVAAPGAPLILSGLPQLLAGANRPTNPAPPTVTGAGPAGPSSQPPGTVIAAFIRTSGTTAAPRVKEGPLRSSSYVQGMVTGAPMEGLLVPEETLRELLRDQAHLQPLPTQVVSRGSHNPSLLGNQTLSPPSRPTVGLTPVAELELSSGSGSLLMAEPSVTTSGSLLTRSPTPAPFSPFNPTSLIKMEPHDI
Chain of HSF1 (Q00613 whole entry): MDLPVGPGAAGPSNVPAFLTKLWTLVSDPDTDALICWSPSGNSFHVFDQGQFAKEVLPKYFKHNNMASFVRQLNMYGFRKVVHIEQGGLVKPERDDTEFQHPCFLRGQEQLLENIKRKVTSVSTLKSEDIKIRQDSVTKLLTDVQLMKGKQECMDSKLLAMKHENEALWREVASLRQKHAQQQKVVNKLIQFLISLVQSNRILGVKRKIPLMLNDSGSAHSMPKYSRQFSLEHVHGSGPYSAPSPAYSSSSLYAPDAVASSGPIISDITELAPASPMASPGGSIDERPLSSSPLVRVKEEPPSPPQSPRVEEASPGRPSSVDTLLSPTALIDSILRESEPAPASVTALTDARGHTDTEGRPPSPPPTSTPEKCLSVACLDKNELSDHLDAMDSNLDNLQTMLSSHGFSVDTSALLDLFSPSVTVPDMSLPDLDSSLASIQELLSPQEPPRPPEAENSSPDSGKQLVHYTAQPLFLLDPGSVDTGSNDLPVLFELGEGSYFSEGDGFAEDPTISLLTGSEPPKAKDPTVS
Chain of CRX (O43186 whole entry): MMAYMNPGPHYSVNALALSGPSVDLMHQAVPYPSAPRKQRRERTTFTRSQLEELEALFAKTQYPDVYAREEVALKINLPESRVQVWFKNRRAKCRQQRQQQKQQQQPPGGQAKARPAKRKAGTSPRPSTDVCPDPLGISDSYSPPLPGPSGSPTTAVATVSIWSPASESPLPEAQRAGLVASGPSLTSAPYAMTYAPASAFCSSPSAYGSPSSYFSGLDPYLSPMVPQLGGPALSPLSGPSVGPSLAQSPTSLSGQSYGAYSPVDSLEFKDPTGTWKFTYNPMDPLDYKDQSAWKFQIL
Chain of ELF1 (P32519 whole entry): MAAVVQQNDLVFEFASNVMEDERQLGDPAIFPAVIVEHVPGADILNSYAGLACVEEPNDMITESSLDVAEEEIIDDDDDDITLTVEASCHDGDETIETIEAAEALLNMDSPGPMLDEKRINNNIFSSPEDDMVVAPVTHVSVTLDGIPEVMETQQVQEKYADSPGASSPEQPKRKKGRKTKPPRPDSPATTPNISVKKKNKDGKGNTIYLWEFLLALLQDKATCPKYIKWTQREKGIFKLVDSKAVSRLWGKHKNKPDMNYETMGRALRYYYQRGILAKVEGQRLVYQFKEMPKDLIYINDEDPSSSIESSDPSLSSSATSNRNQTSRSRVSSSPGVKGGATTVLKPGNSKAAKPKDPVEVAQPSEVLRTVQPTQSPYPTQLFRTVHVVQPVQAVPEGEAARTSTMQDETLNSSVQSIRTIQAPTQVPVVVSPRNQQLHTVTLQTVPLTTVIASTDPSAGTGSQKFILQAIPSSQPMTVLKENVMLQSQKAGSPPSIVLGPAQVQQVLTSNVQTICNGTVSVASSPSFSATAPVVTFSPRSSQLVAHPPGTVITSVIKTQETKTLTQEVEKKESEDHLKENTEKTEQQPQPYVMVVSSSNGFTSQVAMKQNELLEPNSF
Chain of ETV5 (P41161 whole entry): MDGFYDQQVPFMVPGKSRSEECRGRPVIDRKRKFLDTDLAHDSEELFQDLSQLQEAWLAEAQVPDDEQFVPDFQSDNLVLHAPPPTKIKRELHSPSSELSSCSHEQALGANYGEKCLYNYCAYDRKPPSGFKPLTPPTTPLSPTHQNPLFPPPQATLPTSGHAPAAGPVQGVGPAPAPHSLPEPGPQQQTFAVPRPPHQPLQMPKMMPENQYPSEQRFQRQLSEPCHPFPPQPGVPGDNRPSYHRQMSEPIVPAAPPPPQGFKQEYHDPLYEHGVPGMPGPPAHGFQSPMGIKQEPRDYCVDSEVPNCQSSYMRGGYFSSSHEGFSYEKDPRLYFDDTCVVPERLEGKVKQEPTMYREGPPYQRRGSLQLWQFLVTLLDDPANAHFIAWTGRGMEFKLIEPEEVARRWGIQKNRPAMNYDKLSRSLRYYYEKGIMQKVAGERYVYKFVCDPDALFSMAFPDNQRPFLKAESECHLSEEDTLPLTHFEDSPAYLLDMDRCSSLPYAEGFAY
Chain of ETV1 (P50549 whole entry): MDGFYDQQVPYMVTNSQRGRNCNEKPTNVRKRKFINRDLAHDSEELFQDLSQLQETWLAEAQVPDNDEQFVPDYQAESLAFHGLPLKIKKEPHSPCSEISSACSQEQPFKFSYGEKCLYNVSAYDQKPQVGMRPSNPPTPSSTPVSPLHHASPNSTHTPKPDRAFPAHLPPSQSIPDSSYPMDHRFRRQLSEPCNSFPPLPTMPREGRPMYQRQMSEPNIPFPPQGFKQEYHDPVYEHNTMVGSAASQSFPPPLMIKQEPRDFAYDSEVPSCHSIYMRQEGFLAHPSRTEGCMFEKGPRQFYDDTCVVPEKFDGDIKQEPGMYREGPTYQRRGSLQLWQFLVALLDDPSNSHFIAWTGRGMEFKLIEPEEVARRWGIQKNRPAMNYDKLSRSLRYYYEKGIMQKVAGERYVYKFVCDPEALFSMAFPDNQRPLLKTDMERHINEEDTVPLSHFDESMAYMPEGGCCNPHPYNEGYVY
Chain of SPIB (Q01892 whole entry): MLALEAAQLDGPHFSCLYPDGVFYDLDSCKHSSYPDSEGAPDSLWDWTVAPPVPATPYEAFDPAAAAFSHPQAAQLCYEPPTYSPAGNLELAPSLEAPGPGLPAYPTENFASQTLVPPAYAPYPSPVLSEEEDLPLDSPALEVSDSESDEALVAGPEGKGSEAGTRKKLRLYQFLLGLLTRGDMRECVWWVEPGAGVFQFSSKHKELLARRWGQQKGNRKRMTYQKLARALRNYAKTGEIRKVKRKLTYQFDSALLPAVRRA

## AACATT
FLI1
  binding signal: 1.37 fold enrichment (6-mer frequency, TF over GST control)
ELK1
  binding signal: 1.26 fold enrichment (6-mer frequency, TF over GST control)
GABPA
  binding signal: 1.35 fold enrichment (6-mer frequency, TF over GST control)
ERG
  binding signal: 1.25 fold enrichment (6-mer frequency, TF over GST control)
ELF1
  binding signal: 1.29 fold enrichment (6-mer frequency, TF over GST control)
EHF
  binding signal: 1.33 fold enrichment (6-mer frequency, TF over GST control)
SPI1
  binding signal: 1.17 fold enrichment (6-mer frequency, TF over GST control)
SPIB
  binding signal: 1.34 fold enrichment (6-mer frequency, TF over GST control)
ELK3
  binding signal: 1.25 fold enrichment (6-mer frequency, TF over GST control)
FEV
  binding signal: 1.2 fold enrichment (6-mer frequency, TF over GST control)
ETV5
  binding signal: 1.31 fold enrichment (6-mer frequency, TF over GST control)
HSF1
  binding signal: 1.99 fold enrichment (6-mer frequency, TF over GST control)
SPIC
  binding signal: 1.21 fold enrichment (6-mer frequency, TF over GST control)
ELF4
  binding signal: 1.29 fold enrichment (6-mer frequency, TF over GST control)
ELK4
  binding signal: 1.31 fold enrichment (6-mer frequency, TF over GST control)
ETV2
  binding signal: 1.29 fold enrichment (6-mer frequency, TF over GST control)
ELF3
  binding signal: 1.33 fold enrichment (6-mer frequency, TF over GST control)
CRX
  binding signal: 1.34 fold enrichment (6-mer frequency, TF over GST control)
ETV1
  binding signal: 1.29 fold enrichment (6-mer frequency, TF over GST control)
